In ChEMBL document CHEMBL3433997, “St. Jude Leishmania screening dataset” (2016) one finds inhibition data, which are given here for 34 compounds.

As usually defined, the inhibition is the change of the read-out against control, counted positive when it falls.

Common to all, as to type: functional
In assay [1] the target is Solute carrier family 2, facilitated glucose transporter member 1 (Homo sapiens) (UniProt P11166). As to the kind of experiment: ST_JUDE_LEISH: Cytotoxicity at 2uM final concentration against transgenic Leishmania Mexicana promastigotes LmGLUT1 that are glucose transport deficient and complemented with the human glucose transporter GLUT1. Activity is measured by DNA content using SYBR green in vitro.

The target in assay [2] is Hexose transporter 1 (Plasmodium falciparum) (UniProt O97467). As to the kind of experiment: ST_JUDE_LEISH: Cytotoxicity at 2uM final concentration against transgenic Leishmania Mexicana promastigotes LmPfHT that are glucose transport deficient and complemented with the Plasmodium falciparum hexose transporter. Activity is measured by DNA content using SYBR green in vitro.

Assay [3] deals with Glucose transporter (Leishmania mexicana) (UniProt O61059). As to the kind of experiment: ST_JUDE_LEISH: Cytotoxicity at 2uM final concentration against transgenic Leishmania Mexicana promastigotes LmGT2 that are glucose transport deficient and complemented with the L. Mexicana glucose transporter 2. Activity is measured by DNA content using SYBR green in vitro.

Sequence of Solute carrier family 2, facilitated glucose transporter member 1 (Homo sapiens) (P11166 whole entry): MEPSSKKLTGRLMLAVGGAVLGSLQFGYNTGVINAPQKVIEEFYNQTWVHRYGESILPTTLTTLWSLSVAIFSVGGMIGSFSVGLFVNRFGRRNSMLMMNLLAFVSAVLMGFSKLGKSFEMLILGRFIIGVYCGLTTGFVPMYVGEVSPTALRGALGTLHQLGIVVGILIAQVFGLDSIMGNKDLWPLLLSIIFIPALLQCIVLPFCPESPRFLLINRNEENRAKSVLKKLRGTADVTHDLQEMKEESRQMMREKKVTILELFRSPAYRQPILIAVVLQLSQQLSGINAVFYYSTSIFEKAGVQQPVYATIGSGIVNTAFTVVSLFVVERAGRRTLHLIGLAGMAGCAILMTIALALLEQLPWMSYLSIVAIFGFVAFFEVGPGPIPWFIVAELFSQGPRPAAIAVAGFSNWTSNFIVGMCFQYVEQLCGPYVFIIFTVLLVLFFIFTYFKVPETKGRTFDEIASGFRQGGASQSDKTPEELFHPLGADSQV

Regarding `CCN(CC)CCN(Cc1ccc(-c2ccc(C(F)(F)F)cc2)cc1)C(=O)CN1C(CCc2cccc(F)c2F)=NS(=O)(=O)c2ccccc21`, the inhibition is -0.85% in assay [1], -0.42% in assay [2] and -3.12% in assay [3].
In the case of `CCN1CCCC(Nc2ccnc3cc4ccccc4cc23)C1` (configuration not stated), the inhibition in assay [1] stood at 4.12%; in assay [2], 4.34%; in assay [3] it was 4.81%.
On to `COc1ccc(CNCc2ccc(-c3ccc(-c4nc5cc(C(F)(F)F)ccc5[nH]4)cc3)cc2)cc1`, for which the inhibition in assay [1] stood at 3.97%; in assay [2], 1.19%; in assay [3] it was 3.06%.
As to `Cc1cc(Nc2ccc(O)cc2)nc2cc(O)ccc12`, the inhibition was found to be 3.16% in assay [1], 1.93% in assay [2] and 3.51% in assay [3].
As to `CN1CCN(Cc2cc3cc(NC(=O)/C=C/c4ccc(Cl)cc4)ccc3s2)CC1`, the values for the inhibition in assay [1], in assay [2] and in assay [3] were 4.5%, 0.55% and 1.01%, respectively.
The matching figures for `CCNc1cc(CCCC(=O)OCC)nc(Nc2ccc(C)cc2)n1`: 10.3%, 13% and 10.3%.
The like results for `CCCn1cnc2cc(C(=O)Nc3ccc(-c4cccc(CN(C)C)c4)cc3)ccc2c1=O` were, in that order, 55%, 3.03% and 5.21%.
Regarding `Cc1cc(NC(=O)Nc2ccc(I)c(OCCN(C)C)c2)ccc1Br`, the inhibition in assay [1] amounted to 10.5%; in assay [2] it was 7.25%; in assay [3], 6.57%.
The like results for `Cc1cc(-c2cccc(CNCCc3ccc(Cl)cc3)c2)cnc1N` were, in that order, 6.5%, 6.59% and 7.77%.
As to `O=C(NCc1cccs1)[C@H](Cc1ccccc1)Nc1ccnc(NCC2CCCCC2)n1`, the inhibition in assay [1] turned out to be 11.9%; in assay [2], 10.5%; in assay [3] it was 10.6%.
`N=C(N)Nc1ccc(OCCCCCOc2ccc(NC(=N)N)cc2Br)c(Br)c1`: the inhibition in assay [1] stood at 4.63%; in assay [2] it was 1.79%; in assay [3] it was 0.79%.
For the compound `CNC(=O)c1cnc(Nc2ccc3[nH]c(=O)[nH]c3c2)nc1Nc1cccc(OC(C)C)c1`, the values for the inhibition in assay [1], in assay [2] and in assay [3] were -0.17%, -0.76% and -0.26%, respectively.
In the case of `CCc1ccccc1N=C1c2c(cccc2[N+](=O)[O-])C(=O)C1C(C)=O` (configuration not stated), the inhibition in assay [1] is -1.62%; in assay [2], -1.21%; in assay [3] it was -2.14%.
With `Cc1cc(N)nc2ccc(-c3cccc(CN)c3)cc12`, the inhibition in assay [1] was 0.78%; in assay [2], 0.76%; in assay [3], -2.14%.
`NCCCNc1ccnc2cc(Cl)ccc12`: the inhibition in assay [1] was -0.29%; in assay [2] it was 1.55%; in assay [3] it was 10.7%.
The like results for `CCC(=O)c1c(C)n(-c2ncnc3c2nc(C)n3-c2ccc(C)cc2C)c2ccccc12` were, in that order, 4.6%, 1.9% and 3.62%.
The matching figures for `O=C(Nc1cccnc1)c1cc(C(=O)Nc2cccnc2)cc([N+](=O)[O-])c1`: 0.86%, 3.44% and 0.83%.
Consider `CC(C)c1cccc(C(NC(=O)[C@H]2Cc3ccccc3CN2C(=O)c2cccc(N3CCOCC3)c2)C2CCCC2)c1` (some centres not stated), for which the inhibition in assay [1] was 1%; in assay [2], 0.21%; in assay [3], 0.64%.
In the case of `Cn1nc(-c2cccc(CNCc3ccccc3)c2)c2cnc(NC3CCCC3)nc21`, the inhibition in assay [1] is -0.97%; in assay [2], 0%; in assay [3], -1.01%.
Consider `C=C(C)CSc1nc2c(c(=O)n1CCc1ccccc1)C1(CCCC1)Cc1ccccc1-2`, for which the results for the inhibition in assay [1], in assay [2] and in assay [3] were 5.95%, 5.36% and 5.02%, respectively.
For `CCn1ncc2c(N3CCCC3=O)cc(C(=O)N[C@@H](Cc3ccccc3)[C@H](O)CNC(C)(C)c3cccc(C(F)(F)F)c3)cc21`, the figures for the inhibition in assay [1], in assay [2] and in assay [3] were -0.71%, 0.84% and 5.42%, respectively.
Regarding `Cc1ncc([N+](=O)[O-])n1CCOC(=O)NC(Nc1ccc(Br)cc1)C(Cl)(Cl)Cl` (configuration not stated), the inhibition in assay [1] was 2.8%; in assay [2], 0.15%; in assay [3] it was -1.63%.
On to `CS(=O)(=O)c1ccc(CNCc2ccc(-c3ccc(-c4nc5cc(C(F)(F)F)ccc5[nH]4)s3)cc2)cc1`, for which the inhibition in assay [1] stood at 12%; in assay [2] it was 10.7%; in assay [3], 9.87%.
As for `COc1ccc(NC(=O)Nc2ccc(-c3ccccc3)cc2Cl)cc1N1CCN(C)CC1`, the inhibition in assay [1] stood at 12%; in assay [2], 11.8%; in assay [3], 3.58%.
The matching figures for `COc1cccc(Nc2nc(Nc3cccc(C#N)c3)cc(C(F)(F)F)n2)c1`: 6.5%, 6.64% and 6.05%.
The like results for `O=C(Nc1cccc(-c2ccc(-c3nc4ccccc4[nH]3)cc2)c1)c1csnn1` were, in that order, 1.19%, 1.58% and 0.69%.
Turning to `Cc1ccc(Nc2nccc(NCC(O)c3cccc(C)c3)n2)cc1` (configuration not stated), the inhibition stood at 5.47% in assay [1], 4.73% in assay [2] and 3.22% in assay [3].
As for `Cc1ccc2c(=NN=CC=Cc3ccccc3)cc(C)[nH]c2c1`, the values for the inhibition in assay [1], in assay [2] and in assay [3] were 1.49%, 5.52% and 2.88%, respectively.
The matching figures for `O=C(NCCN1Cc2ccccc2C1=O)c1ccc(Oc2ccc(C(=O)NCCN3Cc4ccccc4C3=O)cc2)cc1`: -0.35%, 0.02% and -0.4%.
As for `CC(=NNC(=N)N)c1ccc2ccc3ccccc3c2c1`, the inhibition in assay [1] came out at 0.27%; in assay [2], 1.38%; in assay [3], 0.74%.
The matching figures for `COc1ccc2ncc(F)c(CCN3CC(O)C(CNCc4ccccc4)C3)c2n1` (configuration not stated): 7.65%, 5.1% and 4.78%.
Consider `CN(C(=O)Cc1ccc(Cl)cc1)C1CCN(CCCCCNC(=O)/C=C/c2ccc(Cl)c(Cl)c2)CC1`, for which the figures for the inhibition in assay [1], in assay [2] and in assay [3] were 2.86%, 2.1% and 1.99%, respectively.
Consider `COc1cccc(CNC[C@@H](O)[C@H](Cc2ccccc2)NC(=O)c2cc(C(C)C)cc(N3CCCC3=O)c2)c1`, for which the inhibition in assay [1] was -1.08%; in assay [2], 0.91%; in assay [3], -1.21%.
`Cc1cc(N[C@@H](Cc2ccccc2)C(=O)NCc2cccs2)nc(NCCc2ccccc2)n1`: the inhibition in assay [1] is 2.96%; in assay [2] it was 2.94%; in assay [3], -1.2%.
